Screening data from PubChem.
This excerpt belongs to a sample that is enriched for hits.
RmlCD inh mix – RmlC/RmlD inhibition, mixture screen. inhibition, % at 5.5 µM. RmlC/RmlD coupled enzyme inhibition, 384-well mixture HTS. actives 0.39% (n = 110,000); in the data active means inhibition above about 30%, passing the limit was not always enough; inconclusive means no clear call, values can overlap the other calls
HIV RNase H inh-1 – blocks HIV-1 RNase H cleavage of RNA/DNA duplex; inhibition, % at 10 µM; RT-RNase H RNA/DNA duplex cleavage, fluorescence; actives 1.9% (n = 65,000); in the data active means inhibition above about 50%
HIV RNase H inh-2 – confirmation of HIV-1 reverse transcriptase RNase H inhibitors. shares compounds with HIV RNase H inh-1. Recombinant RT RNase H, fluorescent RNA/DNA duplex cleavage. inhibition, % at 10 µM. actives 39% (n = 1,000); in the data active means inhibition above about 48%; inconclusive means no clear call, values can overlap the other calls
Of the large screens only hits and unclear results are named; the others gave an inactive call (follow-up assays come after a bar, where shown).

CCCCCc1cc(=O)oc2c(C(CCN(CC)CC)c3ccc(N(C)C)cc3)c(OC)cc(OC)c12 (stereo not drawn)	none (no result: HIV RNase H inh-1)
Cc1c(OCC(F)(F)F)ccnc1CS(=O)c1nc2ccccc2[nH]1 (stereo not drawn)	HIV RNase H inh-1 74 | HIV RNase H inh-2 inactive
COc1cc(C2C(C#N)=C(N)Oc3cc(C)n(CCc4ccccc4)c(=O)c32)cc2c1OCO2 (stereo not drawn)	HIV RNase H inh-1 77 | HIV RNase H inh-2 inactive
O=C(N[C@@H](c1ccccc1)[C@H](O)c1ccccc1)[C@@H]1CCCN1C(=O)OCc1ccccc1	none (no result: HIV RNase H inh-1)
O=C(Cc1ccc(S(=O)(=O)N2CCCC2)s1)Nc1nc2c(s1)CCCC2	HIV RNase H inh-1 75.9 | HIV RNase H inh-2 inactive
O=C1C2ON(c3ccc(Br)cc3)C(c3cccnc3)C2C(=O)N1C1CCCCC1 (stereo not drawn)	HIV RNase H inh-1 64 (no result: RmlCD inh mix) | HIV RNase H inh-2 inactive
C/C(N)=C(/C#N)C(=O)CSc1nnc(NC(C)C)s1	none
CCn1c(=NC(=O)c2ccc(N3C(=O)CCC3=O)cc2)sc2c(OC)ccc(OC)c21	HIV RNase H inh-1 56 | HIV RNase H inh-2 inconclusive
Cc1ccc([N+](=O)[O-])cc1N=Cc1ccc(Br)s1	none (no result: HIV RNase H inh-1)
CC1(C)Cc2nc(N3CCOCC3)c(C#N)cc2CO1	none
COCOc1ccc(C2CC(=O)c3c(OCOC)cc(OCOC)cc3O2)cc1 (stereo not drawn)	none (no result: HIV RNase H inh-1)
Cc1oc2c(C)c3oc(=O)c4c(c3cc2c1C)CCC4	none
CCc1ccccc1NC1=NCC(=O)N1Cc1ccccc1	none
CCCCN(CCCC)S(=O)(=O)c1ccc(NC(=O)Cc2cccs2)cc1	none (no result: HIV RNase H inh-1)
CCOC(=O)c1sc2nc(N3CCOCC3)c3c(c2c1N)CCCC3	none
CCCCOc1ccc(C2C3CN(C(=O)OCC)CC=C3C(C#N)=C(N)C2(C#N)C#N)cc1OC (stereo not drawn)	HIV RNase H inh-1 84 | HIV RNase H inh-2 inactive
Cc1occc(=O)c1O	none (no result: HIV RNase H inh-1)
C=CCOc1ccc(CC2C(=O)N(C)C(=O)N(C)C2=O)cc1	HIV RNase H inh-1 56 | HIV RNase H inh-2 88
COc1ccc(-c2cc(C(=O)N3CCN(c4ccccc4)CC3)no2)cc1OC	none (no result: HIV RNase H inh-1)
O=C(Nc1ccc(N2CCCCC2)c(C(=O)O)c1)c1ccco1	none
Cc1[nH]c(=O)c(C(=O)/C=C/c2ccccc2F)c2c1CCCC2	none (no result: HIV RNase H inh-1)
Cc1cc(NC(=O)CSc2nnc(-c3ccncc3)n2N)ccc1Br	HIV RNase H inh-1 52.2 | HIV RNase H inh-2 inactive
C#CCOCCOCCOCCNc1nc(N2CCN(C(=O)C([C@@H](C)CC)n3cc(C(N)Cc4ccc(O)cc4)nn3)CC2)nc(N2CCN(C(=O)[C@H](CCC(=O)O)n3cc(C(N)CO)nn3)CC2)n1 (stereo partly drawn)	none (no result: HIV RNase H inh-1)
CSc1ccc(Cn2nnc(C(=O)Nc3ccc(C)c(C)c3)c2N)cc1	none (no result: HIV RNase H inh-1)
COc1ccc(Cc2nc(-c3ccc(-n4cccc4)cc3)no2)cc1OC	none
Cc1ccccc1N1C(=O)CC(Sc2nnc(-c3ccccc3)o2)C1=O (stereo not drawn)	HIV RNase H inh-1 58 | HIV RNase H inh-2 inactive
CCOc1ccc(N2C(=O)c3cccnc3C2Nc2ccc(Cl)cc2)cc1 (stereo not drawn)	none
Cc1nnc(NC(=O)NC(C)N2C(=O)C3C4C=CC(C4)C3C2=O)s1 (stereo not drawn)	HIV RNase H inh-1 55.4 | HIV RNase H inh-2 inactive
CCCS(=O)(=O)N1CCN(C(=O)c2cccc(OC)c2)CC1	none
O=C1c2ccccc2CC1Sc1nnc(-c2ccncc2)o1 (stereo not drawn)	none
O=S(=O)(/N=S1/CC=CCN1S(=O)(=O)c1ccccc1)c1ccccc1 (stereo not drawn)	HIV RNase H inh-1 78.9 | HIV RNase H inh-2 60.4
CC(NC(=O)Nc1nnc(C(F)(F)F)s1)N1C(=O)C2C3C=CC(C3)C2C1=O (stereo not drawn)	none
CCC(CC)C(=O)Nc1cccc(C(=O)Nc2ccc(S(=O)(=O)Nc3ccc(C)cc3)cc2)c1	none (no result: HIV RNase H inh-1)
Cn1c(=O)c2c(nc(/C=C/c3cccc(Cl)c3)n2C)n(C)c1=O	none (no result: HIV RNase H inh-1)
Cc1ccccc1N1C(=O)c2sc3nc4c(c(=O)n3c2C1=O)CCC4	HIV RNase H inh-1 88 | HIV RNase H inh-2 80
O=C(C1CCN(S(=O)(=O)c2ccccc2)CC1)N1CCOCC1	none (no result: HIV RNase H inh-1)
O=C(Sc1nnnn1C1CCCCC1)c1cccs1	HIV RNase H inh-1 62 | HIV RNase H inh-2 inactive
C[C@H]1CCC[C@@]2(O[C@H](CCO)C[C@H](O)[C@H]2O)O1	none (no result: HIV RNase H inh-1)
Cc1cc2nc(-c3ccc(SCC(=O)N4CCc5ccccc54)nc3)[nH]c2cc1C	none (no result: HIV RNase H inh-1)
Cc1cc(N2CCC(C)CC2)nc(SCC(=O)c2ccccc2)n1	none (no result: HIV RNase H inh-1)
COc1cc(O)cc2c1[C@@H]1Oc3c(ccc(O)c3CC=C(C)C)[C@@H]1CO2	none (no result: HIV RNase H inh-1)
CC(=O)O[C@@H]1[C@H]2[C@@H](C[C@@H](C)[C@@H]3CCC(=O)[C@@]13C)OC(=O)[C@@H]2C	none (no result: HIV RNase H inh-1)
O=C(CSc1nnc(-c2cccs2)n1-c1ccccc1)NCc1ccc2c(c1)OCO2	none
Cc1noc(C(=O)N2CC3(C)CC2CC(C)(C)C3)c1Cl (stereo not drawn)	none
CC(C)c1nnc(NC(=O)c2c(O)c3cccc4c3n(c2=O)CCC4)s1	HIV RNase H inh-1 77 (no result: RmlCD inh mix) | HIV RNase H inh-2 73
CCn1c(=NC(=O)CN2C(=O)CCC2=O)sc2c(OC)ccc(OC)c21	none
CSc1cc(-c2ccc(Cl)cc2)c(C(=O)N2CCCC2)s1	none (no result: HIV RNase H inh-1)
O=c1/c(=C\c2cccnc2)sc2nc3ccccc3n12	none
COc1cc(S(=O)(=O)N2CCOCC2)ccc1NC(=O)COC(=O)CC12CC3CC(CC(C3)C1)C2	none (no result: HIV RNase H inh-1)
O=C(COC(=O)C12CC3CC(CC(C3)C1)C2)NCCc1ccccc1	none (no result: HIV RNase H inh-1)
CCc1cc(=O)oc2cc(C)c(CN3CCCC(C)C3)c(O)c12 (stereo not drawn)	none
CCOC(=O)C1CCCN(C(=O)Cn2cnc3c2c(=O)n(C)c(=O)n3C)C1 (stereo not drawn)	none
O=C(Nc1cccc(C(F)(F)F)c1)N1CCC(c2nc(-c3ccc(F)cc3)no2)CC1	HIV RNase H inh-1 67.3 | HIV RNase H inh-2 inactive
CCOC(=O)Nc1ccc2c(CN3C(=O)NC(CC)(CC)C3=O)cc(=O)oc2c1	none (no result: HIV RNase H inh-1)
CC(=O)c1sc(N2C(=O)c3oc4ccccc4c(=O)c3C2c2ccc(C)o2)nc1C (stereo not drawn)	HIV RNase H inh-1 71 (no result: RmlCD inh mix) | HIV RNase H inh-2 inconclusive
CCOC(=O)C(CC)Sc1nnc2c3cc(C)ccc3n(C)c2n1 (stereo not drawn)	none (no result: HIV RNase H inh-1)
CSc1ccc(NC(=O)NCCCN2CCN(c3ccccc3F)CC2)cc1	HIV RNase H inh-1 52.8 | HIV RNase H inh-2 inactive
O=C(CSc1nnnn1C1CCCCC1)NCc1ccccc1	none (no result: HIV RNase H inh-1)
Cc1cccn2c(=O)c3cc(C(N)=S)c(=N)n(CCCOC(C)C)c3nc12	HIV RNase H inh-1 69 | HIV RNase H inh-2 inactive
Cc1cccc(NC(=O)c2cc(NC(=O)c3ccco3)ccc2N2CCCCC2)c1	HIV RNase H inh-1 73.1 | HIV RNase H inh-2 inconclusive
CCOC(=O)c1sc(=S)n(CC)c1N	none
COc1cccc(CNC(=O)CCS(=O)(=O)c2cccs2)c1	none (no result: HIV RNase H inh-1)
C=CCn1c2ccccc2c2nnc(SCC(=O)NC(C(=O)OC)C(C)C)nc21 (stereo not drawn)	none
Cc1ccc(-n2c(SCC(=O)Nc3ccc4c(c3)OCO4)nnc2-c2cccs2)cc1	HIV RNase H inh-1 65.1 | HIV RNase H inh-2 inactive
CC(O)[C@@H](C(=O)N1CCNCC1)n1cc(CCCCN)nn1 (stereo partly drawn)	none (no result: HIV RNase H inh-1)
CC(C)Cn1c(N)c(C(=O)COC(=O)CC23CC4CC(CC(C4)C2)C3)c(=O)n(C)c1=O	none (no result: HIV RNase H inh-1)
O=[N+]([O-])c1cccc(/C=C/c2nc3ccc([N+](=O)[O-])cc3[nH]2)c1	none (no result: HIV RNase H inh-1)
CCOC(=O)N1CCC(N2Cc3cccc(C(=O)NC(C)c4ccc5c(c4)OCCO5)c3C2=O)CC1 (stereo not drawn)	none
CC(CCc1ccccc1)NC(=O)c1cccs1 (stereo not drawn)	none (no result: HIV RNase H inh-1)
CN(C)c1ccc(C(=O)Nc2nnc(-c3ccc(Cl)cc3)o2)cc1	HIV RNase H inh-1 57 | HIV RNase H inh-2 inactive
Oc1c(Cl)cc(Cl)c2c1NCCC2	HIV RNase H inh-1 79.8 (no result: RmlCD inh mix) | HIV RNase H inh-2 inactive
